# Reference: PubChem BioAssay
# Active and inactive are the calls of the source. Cut-off read from the data, not from the text of the source, unless noted: active = inhibition above about 80%; inactive = the rest.
# Columns and labels:
# [1] = growth inhibition, single agent or in combination, cell-based, chromothripsis tumors, cisplatin or BGB combos (AID 1671449); details: LFS_MB_P medulloblastoma cells;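 note: cells exposed for 96 hours; 0% = vehicle DMSO and 100% = killing by high DMSO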
# [2] = growth inhibition, single agent and combos, cell-based, chromothripsis tumors, cisplatin or BGB combos (AID 1671450); details: HDN33 neuroblastoma cells, stronger effect = higher value;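 note: cells exposed to compound for four days; 0% = vehicle DMSO and 100% = cell killing by high DMSO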
# [3] = growth inhibition, single agents and combos, ICB984, cell-based, cisplatin or BGB combos, synergistic combos for chromothripsis tumors (AID 1671451; call rule not given here;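 note: cells exposed for 96 hours before readout; 0% = vehicle DMSO and 100% = killing by high DMSO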); details: ICB984 medulloblastoma cells, drug combinations, stronger effect = higher value
# [4] = growth inhibition, single agents and combos, LFS_MB_1R, cell-based, cisplatin or BGB combos, synergistic combos for chromothripsis tumors (AID 1671452); details: LFS_MB_1R medulloblastoma cells, stronger effect = higher value;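 note: cells exposed for 96 hours before readout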
# [5] = growth inhibition, single agents and combos, HTB85, cell-based, BGB or cisplatin IC20 combos, synergistic combos for chromothripsis tumors (AID 1671453); details: HTB85 osteosarcoma cells, drug combinations, stronger effect = higher value;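 note: cells exposed for 96 hours before readout; 0% = vehicle DMSO and 100% = high DMSO killing control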
# [6] = growth inhibition, single agents and combos, CRL2098, cell-based, BGB or cisplatin IC20 combos, synergistic combos for chromothripsis tumors (AID 1671454); details: CRL2098 osteosarcoma cells, drug combinations, stronger effect = higher value;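 note: cells exposed for 96 h before readout; 0% = vehicle DMSO and 100% = killing by high DMSO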
# [7] = growth inhibition, single agents and combos, HD-MB03, cell-based, BGB or cisplatin IC20 combos, synergistic combos for chromothripsis tumors (AID 1671455; in the data active = inhibition above about 83%;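 note: 0% = vehicle DMSO and 100% = high DMSO as cytotoxic control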); details: HD-MB03 medulloblastoma cells, stronger effect = higher value
# [8] = growth inhibition, single agents and combos, UWB1.289, cell-based, BGB or cisplatin combos, synergistic combos for chromothripsis tumors (AID 1671456); details: UWB1.289 ovarian carcinoma cells, stronger effect = higher value;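 note: cells exposed to compound for four days; 0% = vehicle DMSO and 100% = killing by high DMSO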
# [9] = growth inhibition, single agents and combos, LFS_MB_2R, cell-based, cisplatin combos, synergistic combos for chromothripsis tumors (AID 1671457); details: LFS_MB_2R medulloblastoma cells, stronger effect = higher value;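 note: cells exposed to compound for four days before readout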
# [10] = growth inhibition, MDA-MB-436, cell-based, BGB or cisplatin combos, synergistic combos for chromothripsis tumors (AID 1671458; call rule not given here;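 note: cells exposed for 96 hours; 0% = vehicle DMSO and 100% = killing by high DMSO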); details: MDA-MB-436 breast carcinoma growth inhibition, drug combinations, stronger effect = higher value
# [11] = UWB1.289_BRCA1 ovarian cancer growth, cell-based, BGB or cisplatin combinations (AID 1671459); details: UWB1.289 BRCA1 ovarian carcinoma, drug combinations, stronger effect = higher value
# [12] = drug combination toxicity in non-malignant astrocytes – cell-based, BGB or cisplatin IC20 combos, cytotoxicity control for chromothriptic childhood tumor combination screen (AID 1671460); details: Human astrocytes, viability inhibition, drug combinations, at 0.5 µM, stronger effect = higher value;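 note: cells exposed to compounds for 96 hours before viability readout; 0% = vehicle and 100% = killing control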
# [13] = BT084 cell growth, single and combined drugs, ICGC_MB145, cisplatin and BGB IC40 combos (AID 1671461); details: BT084 medulloblastoma cells, drug combinations, stronger effect = higher value;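 note: cells exposed to drugs for 96 hours; 0% = vehicle DMSO and 100% = high DMSO full killing control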
# [14] = RCMB18 cell growth, single agent and combined, cisplatin and BGB IC40 combos (AID 1671462); details: RCMB18 medulloblastoma cells, stronger effect = higher value;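 note: cells exposed to compound for four days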
# [15] = CRL1545 cell growth, single agent and combined, cisplatin and BGB IC20 combos (AID 1671464); details: CRL1545 osteosarcoma cells, stronger effect = higher value;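 note: cells exposed to compound for 96 hours before readout; 0% = vehicle DMSO and 100% = high DMSO killing control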
# [16] = at 0.5 µM, stronger effect = higher value
# [17] = measured here: combination with BGB IC20, at 0.005 µM
# [18] = measured here: combination with BGB IC40, at 0.005 µM
# [19] = measured here: combination with BGB IC40, at 0.05 µM
# [20] = measured here: combination with cisplatin, at 0.5 µM, stronger effect = higher value
# [21] = measured here: combination with cisplatin, at 5 µM, stronger effect = higher value
# [22] = measured here: with BGB IC20 combination, at 0.5 µM
# [23] = measured here: with cisplatin IC20 combination, at 0.5 µM
# [24] = measured here: 5 uM single agent, at 5 µM
# [25] = measured here: combination with cisplatin, at 0.5 µM
# [26] = measured here: combination with cisplatin, at 5 µM
# [27] = measured here: with BGB IC20, at 0.5 µM
# [28] = measured here: with BGB IC20, at 5 µM
# [29] = measured here: with cisplatin IC20, at 0.5 µM
# [30] = measured here: with cisplatin IC20, at 5 µM
# [31] = measured here: combination with BGB at IC20, at 0.5 µM
# [32] = measured here: combination with cisplatin at IC20, at 0.5 µM
# [33] = measured here: combo with BGB at IC20, at 0.5 µM
# [34] = measured here: combo with cisplatin at IC20, at 0.5 µM
# [35] = measured here: inhibition with BGB combination, at 0.05 µM
# [36] = measured here: inhibition with cisplatin combination, at 0.05 µM
# [37] = measured here: BGB combination, at 0.5 µM
# [38] = measured here: BGB combination, at 5 µM
# [39] = measured here: cisplatin combination, at 0.5 µM
# [40] = measured here: cisplatin combination, at 5 µM
# [41] = BGB combination, concentration series, at 5 µM
# [42] = cisplatin combination, concentration series, at 5 µM
# [43] = measured here: combo with BGB IC20
# [44] = measured here: combo with cisplatin IC20
# [45] = cisplatin combination, at 0.5 µM
# [46] = measured here: BGB IC40 combination 0.05 uM, at 0.05 µM
# [47] = measured here: BGB IC40 combination, at 0.05 µM
compound,measurement,setting,value
O=c1ccn(C2CC(O)C(CO)O2)c(=O)[nH]1 (stereo unspecified),inhibition,[1]; [16],-18.8% (inactive)
same,inhibition,[1]; [17],-7.41%
same,inhibition,[1]; [18],-27.4%
same,inhibition,[1]; [19],-29.5%
same,inhibition,[1]; [20],-37.9%
same,inhibition,[1]; [21],-35.5%
same,inhibition,"[2]; BGB combo, at 5 µM",-20.7%
same,inhibition,[2]; at 0.5 µM,-36.9% (inactive)
same,inhibition,"[2]; cisplatin combo, at 5 µM",-20.7%
same,inhibition,[2]; [22],-38.7%
same,inhibition,[2]; [23],-41.3%
same,inhibition,"[2]; single agent, at 5 µM",-10.1%
same,inhibition,"[3]; BGB IC20 combo, at 0.005 µM",4%
same,inhibition,"[3]; BGB IC40 combo, at 0.005 µM",-31.4%
same,inhibition,"[3]; BGB IC40 combo, at 0.05 µM",-22%
same,inhibition,[3]; at 0.5 µM,-20.1% (inactive)
same,inhibition,"[3]; cisplatin combo, at 0.05 µM",-25.4%
same,inhibition,"[3]; cisplatin combo, at 0.5 µM",-21.2%
same,inhibition,"[3]; cisplatin combo, at 5 µM",-29.4%
same,inhibition,[3]; [24],-22%
same,inhibition,[4]; at 0.5 µM,-29.6% (inactive)
same,inhibition,[4]; [19],-35%
same,inhibition,[4]; [25],-32.9%
same,inhibition,[4]; [26],-47.4%
same,inhibition,[5]; at 0.5 µM,-20.1% (inactive)
same,inhibition,[5]; [27],-39.5%
same,inhibition,[5]; [28],-39.3%
same,inhibition,[5]; [29],-5.42%
same,inhibition,[5]; [30],-49.8%
same,inhibition,"[5]; single agent, at 5 µM",-26.7%
same,inhibition,[6]; at 0.5 µM,-68.3% (inactive)
same,inhibition,[6]; [31],-48.5%
same,inhibition,[6]; [32],-72.4%
same,inhibition,[7]; at 0.5 µM,-3.73% (inactive)
same,inhibition,[7]; [33],-8.35%
same,inhibition,[7]; [34],-4.82%
same,inhibition,[8]; at 0.5 µM,0.16% (inactive)
same,inhibition,[8]; [35],-21%
same,inhibition,[8]; [36],-1.45%
same,inhibition,[9]; at 0.5 µM,-20.5% (inactive)
same,inhibition,[9]; [25],-18.3%
same,inhibition,[9]; [26],-78.5%
same,inhibition,[10]; at 0.5 µM,-14.8% (inactive)
same,inhibition,[10]; [37],-6.54%
same,inhibition,[10]; [38],-25.5%
same,inhibition,[10]; [39],-29.1%
same,inhibition,[10]; [40],-17%
same,inhibition,[11]; [41],-3.77%
same,inhibition,[11]; at 0.5 µM,0.57% (inactive)
same,inhibition,[11]; [42],10.4%
same,inhibition,[12],3.18% (inactive)
same,inhibition,[12]; [43],-6.85%
same,inhibition,[12]; [44],4.49%
same,inhibition,[13]; at 0.5 µM,-24.6% (inactive)
same,inhibition,[13]; [45],-0.373%
same,inhibition,"[13]; cisplatin combination, at 5 µM",1.74%
same,inhibition,[13]; [46],26.6%
same,inhibition,"[13]; single agent, at 5 µM",-10.6%
same,inhibition,[14]; at 0.5 µM,-15.4% (inactive)
same,inhibition,"[14]; cisplatin combo, at 5 µM",1.69%
same,inhibition,[14]; [47],3.1%
same,inhibition,[14]; [25],9.29%
same,inhibition,"[14]; single agent, at 5 µM",-204%
same,inhibition,[15]; at 0.5 µM,-20.7% (inactive)
same,inhibition,[15]; [22],-5.72%
same,inhibition,[15]; [23],-31.1%
same,inhibition,"[15]; single agent, at 0.05 µM",-46.2%
same,inhibition,"[15]; single agent, at 5 µM",-14.8%
COc1cccc2c1C(=O)c1c(O)c3c(c(O)c1C2=O)CC(O)(C(=O)CO)CC3OC1CC(N)C(OC2CCCCO2)C(C)O1 (stereo unspecified),inhibition,[1]; [16],-32.3% (inactive)
same,inhibition,[1]; [17],9.11%
same,inhibition,[1]; [18],-11.4%
same,inhibition,[1]; [19],-11.1%
same,inhibition,[1]; [20],-47.4%
same,inhibition,[1]; [21],110%
same,inhibition,"[2]; BGB combo, at 5 µM",97.2%
same,inhibition,[2]; at 0.5 µM,23.8% (inactive)
same,inhibition,"[2]; cisplatin combo, at 5 µM",99.2%
same,inhibition,[2]; [22],21.1%
same,inhibition,[2]; [23],4.67%
same,inhibition,"[2]; single agent, at 5 µM",99%
same,inhibition,"[3]; BGB IC20 combo, at 0.005 µM",-23.2%
same,inhibition,"[3]; BGB IC40 combo, at 0.005 µM",-47.6%
same,inhibition,"[3]; BGB IC40 combo, at 0.05 µM",94.7%
same,inhibition,[3]; at 0.5 µM,-38.2% (inactive)
same,inhibition,"[3]; cisplatin combo, at 0.05 µM",94.5%
same,inhibition,"[3]; cisplatin combo, at 0.5 µM",-60.7%
same,inhibition,"[3]; cisplatin combo, at 5 µM",-43.3%
same,inhibition,[3]; [24],-14.9%
same,inhibition,[4]; at 0.5 µM,60.2% (inactive)
same,inhibition,[4]; [19],-55.1%
same,inhibition,[4]; [25],53.5%
same,inhibition,[4]; [26],95%
same,inhibition,[5]; at 0.5 µM,56.2% (inactive)
same,inhibition,[5]; [27],23.4%
same,inhibition,[5]; [28],99%
same,inhibition,[5]; [29],91%
same,inhibition,[5]; [30],99.6%
same,inhibition,"[5]; single agent, at 5 µM",99.2%
same,inhibition,[6]; at 0.5 µM,30.1% (inactive)
same,inhibition,[6]; [31],85.5%
same,inhibition,[6]; [32],33.2%
same,inhibition,[7]; at 0.5 µM,70.5% (inactive)
same,inhibition,[7]; [33],69.8%
same,inhibition,[7]; [34],77.2%
same,inhibition,[8]; at 0.5 µM,12.2% (inactive)
same,inhibition,[8]; [35],26.6%
same,inhibition,[8]; [36],-27.7%
same,inhibition,[9]; at 0.5 µM,-17% (inactive)
same,inhibition,[9]; [25],-2.89%
same,inhibition,[9]; [26],86.3%
same,inhibition,[10]; at 0.5 µM,24.8% (inactive)
same,inhibition,[10]; [37],4.22%
same,inhibition,[10]; [38],64.7%
same,inhibition,[10]; [39],26.1%
same,inhibition,[10]; [40],84.5%
same,inhibition,[11]; [41],94.3%
same,inhibition,[11]; at 0.5 µM,16.1% (inactive)
same,inhibition,[11]; [42],96.5%
same,inhibition,[12],50% (inactive)
same,inhibition,[12]; [43],42.8%
same,inhibition,[12]; [44],39.2%
same,inhibition,[13]; at 0.5 µM,2.98% (inactive)
same,inhibition,[13]; [45],23.2%
same,inhibition,"[13]; cisplatin combination, at 5 µM",-6.21%
same,inhibition,[13]; [46],-28.8%
same,inhibition,"[13]; single agent, at 5 µM",27%
same,inhibition,[14]; at 0.5 µM,21.9% (inactive)
same,inhibition,"[14]; cisplatin combo, at 5 µM",71.1%
same,inhibition,[14]; [47],-38.8%
same,inhibition,[14]; [25],44.2%
same,inhibition,"[14]; single agent, at 5 µM",71.6%
same,inhibition,[15]; at 0.5 µM,91.3% (active)
same,inhibition,[15]; [22],85.6%
same,inhibition,[15]; [23],94.1%
same,inhibition,"[15]; single agent, at 0.05 µM",-29.5%
same,inhibition,"[15]; single agent, at 5 µM",99.5%
